Screening data deposited in PubChem by National Center for Advancing Translational Sciences (NCATS).
NS1 function inh – inhibitors of influenza NS1 protein function; Potency, µM (titrated, usually from 46.1 µM), for the others: at the top dose activity, positive = more growth; 270,000 tested, 0.4% active; AID 2326; calls by dose curve; further: potency means the concentration at half of the fitted maximal effect; actives are rising curves; nearly all actives have a fitted effect of over 50% in size
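Growth recovery, yeast-based: influenza A NS1 expressed in S. cerevisiae causes slow growth, and suppressors are detected by OD600. The parent strain without NS1 is used as positive control.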
CHX counter – counter-screen for Shiga toxin inhibitors: cycloheximide protein synthesis inhibition | AID 2314 | max response, % | 300,000 tested, 12% active | cell reporter, cycloheximide protein synthesis inhibition counterscreen; in the data active means max response mostly above about 13%, no sharp cut-off; inactive means mostly below about 14%; further: read at 38.3 µM for the half of the compounds with a filed dose; 0% is about no effect
AmpC inh detg – blocks E. coli AmpC beta-lactamase in detergent assay | P00811 | AmpC hydrolysis of nitrocefin, absorbance 480 nm, 0.01% Triton | Potency, µM (top dose mostly 114 µM), for inactives: at the top dose activity change, negative = inhibition, hits mostly inhibitors | 370,000 tested, 0.041% active;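 further: potency means the concentration at half of the fitted maximal effect; 0% = no-compound wells and -100% = no-enzyme wells; nearly all actives have a fitted effect of over 25% in size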
Target sequence (P00811 whole entry, looked up): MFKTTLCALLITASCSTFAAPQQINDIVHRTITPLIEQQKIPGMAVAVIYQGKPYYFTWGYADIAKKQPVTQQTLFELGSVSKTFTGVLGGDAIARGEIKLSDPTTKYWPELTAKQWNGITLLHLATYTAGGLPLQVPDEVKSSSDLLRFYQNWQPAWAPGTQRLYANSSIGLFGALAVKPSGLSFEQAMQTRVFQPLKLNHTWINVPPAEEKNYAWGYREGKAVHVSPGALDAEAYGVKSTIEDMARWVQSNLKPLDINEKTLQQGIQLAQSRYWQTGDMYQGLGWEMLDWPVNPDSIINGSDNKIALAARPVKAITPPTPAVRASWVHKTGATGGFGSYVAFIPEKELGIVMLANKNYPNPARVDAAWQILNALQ
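20 mM phosphate pH 7.0 + 0.01% (detergent screen) or 0.0001% Triton X-100; 5.3 nM AmpC reagent; cpd preinc 15 min RT; nitrocefin (800 uM stock) to start; A480 q20 s × 4 min; Activity was normalised to no-enzyme and no-compound control wells.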
Shiga toxin inh – Shiga toxin inhibition; AID 2315; inhibition, % at 38.7 µM; Vero cells, Shiga toxin protein synthesis inhibition reporter; 290,000 tested, 9.2% active; in the data active means inhibition mostly above about 28%, no sharp cut-off; inactive means mostly below about 43%; further: 0% is about no effect
AmpC no deterg – AmpC beta-lactamase inhibition without detergent | P00811 | AmpC nitrocefin hydrolysis, absorbance 480 nm, 0.0001% Triton | Potency, µM (highest dose often 57.1 µM), for the others: top-dose activity change, negative = inhibition, usual class: inhibitors | 330,000 tested, 0.52% active;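 further: potency means the concentration at half of the fitted maximal effect; plate controls were no compound for no effect and no enzyme for full effect; nearly all actives have a fitted effect of over 20% in size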
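AmpC (5.3 nM in the dispensed reagent) in 20 mM phosphate pH 7.0 with 0.01% (detergent screen) or 0.0001% Triton X-100 was preincubated with compounds for 15 min at room temperature. Nitrocefin was then added from an 800 uM solution, and hydrolysis was followed at 480 nm.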
Active calls of the source: *; i = inactive; ? = inconclusive; / = no result given; [ ] = remark or other dose. Only a selection was taken, and hits are over-represented in it overall. Unless noted, the call rests on the fitted dose curve; in most records, active means well fitted curve in the direction sought with a large enough effect; inconclusive means small, poorly fitted or top-dose-only effect, or another doubt; inactive means no such curve, though single readings can be large; an effect the other way counts as inactive or inconclusive.

SMILES | NS1 function inh | CHX counter | AmpC inh detg | Shiga toxin inh | AmpC no deterg
C/C(=N\NC(=O)c1ccc(O)cc1)c1ccc2c(c1)Nc1ccccc1S2 | -2.1% | 11.5 | 12.9% | 11.6 | -33.4%
CCCCC(c1nnnn1CS(=O)(=O)c1ccc(C)cc1)N1CCN(c2ccccc2)CC1 (stereo not drawn) | 7.08µM* | -1.8 | -0.2% | -14.4 | -22.8%
Nc1cc(Cl)nc(N/N=C/c2ccccc2[N+](=O)[O-])n1 | 8.6% | 46.8* | -7.9% | 86.6* | -15.2%
O=C(c1cccc(C(F)(F)F)c1)C1CCCN(C(=O)CN2CCOC2=O)C1 (stereo not drawn) | 12.7% | 11.0 | -1.0% | 16.7 | 4.7%
CC1(C)CC(=O)c2cnc(N3CCc4ccccc43)nc2C1 | -6.5% | 50.6* | -2.1% | 88.2* | -5.6%
O=C(c1noc2c1CCCCC2)N1CCN(c2cccc(C(F)(F)F)c2)CC1 | / | / | -7.6% | / | /
N#C/C(=C\c1ccc(OC(=O)c2ccc(Cl)s2)cc1)c1nc2ccccc2[nH]1 | -23.5% | 49.5* | -8.3% | 17.4* | -29.4%
O=C(CSc1nnnn1Cc1ccccc1)c1ccccc1 | -13.7% | 14.3 | -13.7% | 56.6 | -44.0%
O=C1NC(c2cccs2)Nc2sc3c(c21)CCCC3 (stereo not drawn) | -22.4% | 38.4* | -2.1% | 87.3* | -16.2%
Cc1ccc(N2C(=O)CS(=O)(=O)C23C(=O)N(Cc2ccccc2F)c2ccccc23)cc1Cl (stereo not drawn) | / | / | 7.7% | / | /
COc1cc(C)ccc1OCc1cc(C(=O)NCCN2CCOCC2)no1 | -0.4% | 67.1* | ? | 76.5* | 10.0%
CCOc1ccc(N2C(=O)c3cccnc3C2Nc2ccc(Cl)cc2)cc1 (stereo not drawn) | 5.9% | 1.7 | -10.3% | -1.1 | 29.8%
O=C(CSc1nc(=O)n(Cc2ccco2)c2c1CCC2)NCc1ccc(F)cc1 | / | / | -1.0% | / | /
O=C1c2ccccc2NC(c2ccc(O)c(O)c2)N1c1ccccc1Cl (stereo not drawn) | 0.8% | 26.9* | 0.5% | 40.7* | -31.1%
Cc1ccc(C2=NN(CCC(=O)NCc3ccc4c(c3)OCO4)C(=O)CC2)cc1 | -2.7% | 20.3* | -14.8% | -4.0 | 1.8%
Cc1ccc(C(=O)N(Cc2ccco2)Cc2sccc2C)cc1 | / | / | 0.8% | / | /
Cc1cc(/C=C2/NC(=O)N(c3ccccc3)C2=O)c(C)n1-c1cccnc1 | 15.4% | 59.3* | -10.3% | 90.6* | -24.3%
Cc1cc(C=C2C(=O)NC(=O)NC2=O)c(C)n1-c1cccnc1 | ? | -4.5 | 0.2% | -6.1 | 10.4%
CCCCCCCCCC[Si](C)(C)CCC(=O)NC(Cc1ccc(C)cc1)c1ccccc1 (stereo not drawn) | -3.1% | / | / | / | /
c1cncc(-c2nc(-c3ccco3)cs2)c1 | -34.3% | 27.2* | ? | 79.4* | -28.0%
CCCOc1ccc(C(=O)NC(=S)N2CCN(c3cc4c(cc3F)c(=O)c(C(=O)O)cn4CC)CC2)cc1 | -1.1% | 0.4 | -14.4% | -5.5 | -4.2%
CC(C)c1ccc(NC(=O)CCCc2nc(-c3ccc(Cl)cc3)no2)cc1 | / | / | 21.1% | / | /
CC(C)c1ccc(OCc2ccc(C(=O)N(C)C)o2)cc1 | -34.4% | 65.3* | -5.7% | 150.5* | 48.2%
O=C(c1cc(-c2cccc(O)c2)on1)N1CCCCC1 | -34.9% | 35.1* | ? | 36.8* | -3.5%
COc1ccccc1-c1coc2cc(O)cc(O)c2c1=O | -108.5% | 29.6* | -5.7% | 61.1* | -40.4%
SMILES | NS1 function inh | CHX counter | AmpC inh detg | Shiga toxin inh | AmpC no deterg
COc1cccc2sc(N3CCN(C(=O)CCS(=O)(=O)c4ccc(F)cc4)CC3)nc12 | / | / | 1.6% | / | /
Cn1c(=N)n(CC(=O)c2ccc(Cl)c(Cl)c2)c2ccccc21 | ? | 3.4 | -3.8% | 23.1 | 58.1%
CCOC(=O)CSc1nc(-c2ccccc2)ns1 | / | 20.1 | -6.5% | 38.5 | 3.7%
O=C(c1ccc([N+](=O)[O-])cc1Cl)N1CCN(c2ccccn2)CC1 | -3.2% | -2.6 | 1.8% | -5.4 | 11.4%
Fc1ccc(NC(=S)N/N=C/c2ccc(F)c(F)c2)cc1 | / | 28.5* | -10.0% | 52.3 | -35.8%
COc1ccc(N=c2oc3ccccc3cc2C(=O)Nc2ccccn2)cc1OC | -2.7% | 52.1* | -8.0% | 97.5* | -0.2%
O=C(NNC(=O)c1cccnc1)Nc1ccc(Cl)c(Cl)c1 | 16.6% | -2.2 | -7.8% | -4.0 | -7.5%
Cc1cc(Cl)ccc1NC(=S)NCCC(c1ccccc1)c1ccccc1 | ? | 11.3* | ? | -5.1 | -19.2%
CC(=O)c1ccc(NC(=O)COC(=O)/C=C/c2cccs2)cc1 | / | / | / | / | -35.1%
CN(C(=O)c1cc2sccc2n1C)C1CCCCC1 | -11.8% | 42.3* | -0.2% | 99.1* | 23.7%
Cc1ccc(NC(=O)CSc2ncc3ccccn23)cc1C | / | 39.0* | 7.7% | 130.0* | -29.9%
COc1ccc(C(=O)Nc2cccc(C(C)=O)c2)c(OC)c1OC | 2.5% | 21.7* | -1.9% | 69.5* | -2.9%
Cc1ccc(/C=N/c2sc3c(c2C#N)CCC3)s1 | 0.1% | 54.7* | -4.7% | 113.7* | -14.4%
O=C(COc1ccccc1Cl)Nc1ccc(CN2CCOCC2)cc1 | -16.3% | 20.6* | 4.9% | 7.6 | 30.1%
CC(=O)N1CCC(N(Cc2ccc(C)o2)C(=O)Nc2ccc(C)cc2)CC1 | / | / | 3.4% | / | /
Cc1nc(N)sc1N=Nc1ccc(F)cc1 | 2.0% | 48.5* | ? | 62.1* | -29.4%
CSCC(=O)N1CCC(n2nccc2NC(=O)c2ccc3c(c2)OCO3)CC1 | -1.9% | 36.4* | ? | 62.0* | -10.2%
CCOC(=O)Cn1nc(NC(=O)c2ccc(C(=O)OC)cc2)cc1C | 3.6% | 18.6* | 1.1% | 3.4 | 11.6%
COc1ccccc1CNC(=O)c1ccc2nc(CCc3ccccc3)oc2c1 | / | / | -2.4% | / | /
CC(NC(=O)COC(=O)c1cccs1)c1ccccc1 (stereo not drawn) | -4.4% | 11.6* | 1.2% | 30.7 | -12.1%
O=C(Nc1ccc(Br)cc1)c1ccc(CSC2=NCCS2)cc1 | 9.6% | 61.5* | 0.8% | 80.5* | -34.4%
N#CCCCSc1ncccc1-c1nc2ccccc2[nH]1 | -10.7% | 28.0* | -8.5% | 73.7 | -27.9%
O=C(N/N=C/c1ccsc1)c1c[nH]c2ccccc12 | -0.5% | 46.7* | -6.7% | 66.7* | -43.9%
COc1ccc(Cl)cc1NC(=O)c1cc2nc(-c3ccc4c(c3)OCO4)cc(C(F)(F)F)n2n1 | / | / | 0.3% | / | /
O=C1OC2(CCCCC2)CC2=C1C1O[C@](c3ccsc3)(Cc3c1ccc1ccccc31)O2 | 0.8% | 11.8 | -13.4%[22.9 µM] | i | -54.0%[11.4 µM]
SMILES | NS1 function inh | CHX counter | AmpC inh detg | Shiga toxin inh | AmpC no deterg
Cc1cc(NCCCn2ccnc2)n2ncc(-c3ccc(Cl)cc3)c2n1 | -56.4% | 39.8* | -0.7% | 82.7* | 165.1%
COc1ccc(NC(=S)N/N=C/c2ccc(F)cc2)cc1OC | / | 29.9* | 8.4% | 46.0* | -22.9%
O=C(Nc1ncc2c(n1)CC(c1ccco1)CC2=O)c1ccccc1 (stereo not drawn) | 3.2% | 11.6 | ? | 47.5 | -13.3%
CC(=O)Oc1cccc(NC(=O)c2ccc3c(c2)C(=O)N(CC(C)C)C3=O)c1 | -1.1% | 28.1* | -3.8% | 127.7* | -11.9%
COc1ccc(/C=C(\C#N)C(=O)OCC(=O)Nc2c(C)cccc2C)cc1 | 7.0% | -3.1 | -6.0% | -8.1 | -35.5%
O=C(CC1NCCc2ccccc21)Nc1ccc(Oc2ccccc2)cc1 (stereo not drawn) | / | 14.9 | ? | -12.6 | 17.3%
